Bioassay records as filed in PubChem.
Hits are enriched below; roughly 2.4% of the tested compounds scored in any of these assays.
CHT allo act = CHT positive allosteric modulators, primary screen, cell-based, membrane potential dye, choline EC20. High affinity choline transporter 1 (Homo sapiens), Q9GZV3. CHT-expressing cells; hits give high values; LV-AA mutant CHT in HEK293 cells. B-score at 10 µM. 0.49% of 310,000 active;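 active = initial fluorescence not abnormally high and integrated response B-score, plate-corrected, over 3 SD above library mean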
ANO1 activ = TMEM16A chloride channel activators or potentiators, primary screen, cell-based, HTS. 0.3% of 340,000 active. Anoctamin-1 (Mus musculus), Q8BHY3. HEK293 TMEM16A/YFP-H148Q/I152L, iodide quench fluorescence; hits give low values. AID 623877, 2012. B-score at 10 µM;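 active = fluorescence-ratio B-score plate-corrected deviation score at least 3 library SD below zero, with starting fluorescence score within 5 deviations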;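 also: channel opened by trigger with iodide after compound preincubation; score built on the fluorescence ratio of max minus min over baseline; more negative score means more quench and so TMEM16A activation or potentiation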
Target sequence (Q8BHY3 whole entry, looked up): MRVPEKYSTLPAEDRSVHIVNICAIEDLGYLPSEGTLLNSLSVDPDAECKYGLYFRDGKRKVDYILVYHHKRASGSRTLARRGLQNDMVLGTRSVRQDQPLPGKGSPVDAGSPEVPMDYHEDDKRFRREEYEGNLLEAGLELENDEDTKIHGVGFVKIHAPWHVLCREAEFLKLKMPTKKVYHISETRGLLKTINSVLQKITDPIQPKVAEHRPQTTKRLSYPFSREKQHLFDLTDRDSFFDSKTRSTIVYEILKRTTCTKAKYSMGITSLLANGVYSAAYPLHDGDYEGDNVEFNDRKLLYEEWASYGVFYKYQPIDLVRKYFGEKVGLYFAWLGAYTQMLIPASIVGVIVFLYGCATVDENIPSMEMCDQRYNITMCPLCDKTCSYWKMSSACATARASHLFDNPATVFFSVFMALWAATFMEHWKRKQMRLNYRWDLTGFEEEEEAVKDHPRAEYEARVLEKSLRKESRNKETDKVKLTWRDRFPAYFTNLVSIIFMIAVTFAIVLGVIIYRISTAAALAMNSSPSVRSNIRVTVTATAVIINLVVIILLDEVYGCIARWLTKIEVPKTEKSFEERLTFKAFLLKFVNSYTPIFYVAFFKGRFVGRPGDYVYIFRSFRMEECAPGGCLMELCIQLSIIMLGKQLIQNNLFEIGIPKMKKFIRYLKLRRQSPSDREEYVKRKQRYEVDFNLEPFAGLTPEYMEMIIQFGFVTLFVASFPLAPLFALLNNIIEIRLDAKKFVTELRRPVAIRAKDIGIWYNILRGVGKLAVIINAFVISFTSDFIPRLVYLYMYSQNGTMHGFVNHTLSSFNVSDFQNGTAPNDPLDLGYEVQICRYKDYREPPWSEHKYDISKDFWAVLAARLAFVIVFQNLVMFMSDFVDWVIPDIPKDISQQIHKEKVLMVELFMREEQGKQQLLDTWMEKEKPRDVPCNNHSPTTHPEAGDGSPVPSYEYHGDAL
CHT inh = inhibitors of human choline transporter CHT; AID 488975, 2010; CHT-expressing cells, membrane potential dye, choline response; hits give low values; B-score at 10 µM; 0.86% of 310,000 active;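 active = B-score over 3 SD under the library average, and starting fluorescence ratio not unusually high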;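 also: choline stimulus applied at its EC90 after an EC20 pre-addition; B-score computed on integrated fluorescence ratio after choline addition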
ANO1 block = TMEM16A chloride channel inhibitors, primary screen, cell-based, HTS; HEK293 TMEM16A/YFP iodide influx fluorescence, ionomycin; 1.2% of 310,000 active; Anoctamin-1 (Mus musculus), Q8BHY3; AID 588511, 2011; normalized B-score (activity score, 25-100; higher = stronger inhibition) at 10 µM;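 active = ratio plate-corrected score three or more library SD toward inhibition, starting fluorescence score within five deviations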;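 also: score derived from kinetic fluorescence span divided by baseline fluorescence per well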
TMEM16A reconf = TMEM16A chloride channel inhibitors, confirmation, cell-based, re-confirmation. shares compounds with ANO1 block. HEK293 TMEM16A/YFP-H148Q, iodide quench fluorescence; ionomycin added to raise cell calcium. inhibition, % at 10 µM. 39% of 2,300 active. AID 652189, 2013;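 active = mean duplicate percent inhibition, scaled so buffer wells are 0 and the reference blocker 100, over three buffer SD above buffer mean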
TMEM16A Ca cntr = calcium mobilization in TMEM16A/YFP HEK293 cells, confirmation, counter-screen for TMEM16A inhibitor project | shares compounds with ANO1 block | Fluo4 calcium mobilization | calcium response (% of ionomycin), % at 10 µM | 2% of 2,300 active;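 active = duplicate-averaged calcium signal over 20% of the ionomycin maximum, relative to buffer baseline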;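 also: each well's signal is peak minus trough fluorescence divided by its pre-addition baseline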
Parental YFP cnt = iodide YFP quench changes in parental YFP-HEK293, counter-screen for TMEM16A inhibitor project, cell-based. shares compounds with ANO1 block. 2,300 tested, under 10 active. ionomycin. YFP ratio F(max-min)/F0 at 10 µM. AID 652233, 2013;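 active = yellow fluorescent protein signal ratio exceeding the buffer control mean by over 5 SD of those controls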;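 also: ratio is mean of duplicate wells from kinetic YFP trace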
ClC-1 rat inh = ClC-1 chloride channel inhibition, selectivity assay for TMEM16A inhibitor project, cell-based, voltage-dependent ClC-1; shares compounds with ANO1 block; CHO ClC-1-YFP, iodide influx fluorescence quench; iodide control reads 0, buffer control 100; ratio percent, % at 10 µM; 2,300 tested, under 10 active;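 active = duplicate-mean ratio percent above the mean of iodide-only control wells, which defines zero, plus 5 of their SD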;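 also: higher percent means stronger block of ClC-1 iodide influx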
Hits are given with their value; . = inactive; / = no result given.

SMILES | CHT allo act | ANO1 activ | CHT inh | ANO1 block | TMEM16A reconf | TMEM16A Ca cntr | Parental YFP cnt | ClC-1 rat inh
CCOc1cc(N2CCOCC2)c(OCC)cc1NC(=O)Cc1ccccc1OC | . | . | . | . | / | / | / | /
CCN(CCNCC(O)COc1ccccc1C(C)C)c1cccc(C)c1 (stereo unspecified) | . | . | . | . | 33.5% | . | . | .
CCN(CC)S(=O)(=O)c1cccc(NC(=O)COC(=O)c2cccs2)c1 | . | . | . | 25 | . | . | . | .
COc1ccc(C=O)cc1OC(=O)C1(C)Cc2ccccc2C(=O)O1 (stereo unspecified) | . | . | . | . | / | / | / | /
Cc1ccc(S(=O)(=O)Nc2cc(C)cn(Cc3ccc(F)cc3)c2=O)cc1 | . | . | . | . | / | / | / | /
CCOc1cc(CNc2ccccc2)cc(Br)c1OCC(=O)NC(C)(C)C | . | . | . | 25 | . | . | . | .
COC(=O)c1c(NS(=O)(=O)c2ccc(C)cc2)sc2c1CCC(C)C2 (stereo unspecified) | . | . | . | 100 | 30% | . | . | .
Cc1ccc(C(=O)N2CCN(Cc3ccccc3)CC2)cc1S(=O)(=O)N1CCOCC1 | / | . | / | / | / | / | / | /
Cc1ccc(Cl)cc1NC(=O)C1CCCCC1C(=O)O (stereo unspecified) | . | . | . | . | / | / | / | /
CC1CCCCC12NC(=O)N(CC(=O)Nc1nccs1)C2=O (stereo unspecified) | / | . | / | / | / | / | / | /
COc1ccc(C2(O)CCN(CC(=O)Nc3nc(-c4ccccc4)cs3)CC2)cc1 | . | . | . | 25 | 36% | . | . | .
COCC(=O)Nc1ccc(C)c(Cl)c1 | . | . | . | 100 | . | . | . | .
CCn1c(SCC(=O)Nc2ccc3c(c2)oc2ccccc23)nnc1-c1ccc(N)cc1 | . | . | . | 100 | . | . | . | .
CCOC(=O)c1c(CSc2ccccc2)n(C)c2cc(Br)c(O)c(CN(C)C)c12 | . | . | . | . | / | / | / | /
CC12CCC(C(=O)NNc3ccccc3)(OC1=O)C2(C)C (stereo unspecified) | . | . | . | . | / | / | / | /
CCCCn1c(N)c(N(CC(C)C)C(=O)CC2CCCC2)c(=O)[nH]c1=O | . | . | . | . | / | / | / | /
Fc1ccc(CN2CCN(c3ncnc4scc(-c5ccc(F)cc5)c34)CC2)cc1 | . | . | . | . | / | / | / | /
CC(C)(C)Nc1nc2cc([N+](=O)[O-])ccc2o1 | . | . | . | . | / | / | / | /
CCOc1ccc(OCc2ccc(C(=O)OCc3ccccn3)o2)cc1 | . | . | . | 100 | . | . | . | .
COc1cccc(-c2cc(C(=O)Nc3cc(C)on3)no2)c1 | . | . | . | . | . | . | . | .
N/C(=N\OC(=O)CCCOc1ccccc1)c1cccc([N+](=O)[O-])c1 | . | . | . | . | / | / | / | /
CCN(CC)c1ccc(-c2nn3c(-c4ccccc4OC)nnc3s2)cc1 | . | . | . | 100 | . | . | . | .
CC1=C(C(N)=O)C(c2ccncc2)n2nc(-c3ccccc3Cl)nc2N1 (stereo unspecified) | . | . | . | 100 | . | . | . | .
COc1ccc(-c2nnc(Nc3ccc(S(=O)(=O)Nc4nccs4)cc3)c3ccccc23)cc1 | / | . | / | / | / | / | / | /
CNc1nc(OCCNC(=O)Nc2ccccc2)nc(N2CCOCC2)n1 | . | . | . | . | / | / | / | /
SMILES | CHT allo act | ANO1 activ | CHT inh | ANO1 block | TMEM16A reconf | TMEM16A Ca cntr | Parental YFP cnt | ClC-1 rat inh
Cc1ccc2cc(C#N)c(N3CCCN(C(=O)C4CCCO4)CC3)nc2c1 (stereo unspecified) | . | . | . | . | / | / | / | /
COc1ccc(NC(=O)Nc2cccc3c2O[C@H](CN(C)Cc2ccc(-c4ccccc4)cc2)[C@@H](C)CN([C@H](C)CO)C3=O)cc1 | / | . | / | / | / | / | / | /
Cc1ccc(Nc2nc3nonc3[nH]c2=O)cc1Cl | . | . | . | 100 | 40.5% | . | . | .
CN(C)S(=O)(=O)c1cccc(N=C2SCCN2Cc2ccccc2)c1 | . | . | . | 100 | 35.5% | . | . | .
Cc1ccc(C(=O)NC(=S)NNC(=O)c2cccc([N+](=O)[O-])c2)cc1 | . | . | . | . | / | / | / | /
COc1cccc(-c2c(C#N)c(N)nc3c2c(C)nn3-c2ccccc2)c1O | . | . | . | 100 | 45% | . | . | .
Cc1ccc(Sc2ncccc2COC(=O)Nc2c(C)cccc2C)cc1 | . | . | . | 100 | . | . | . | .
CCC(C)C(NC(=O)C1CCC(C)CC1)C(=O)Nc1cc(OC)ccc1OC (stereo unspecified) | . | . | . | 25 | . | . | . | .
COC(=O)CCc1cccc(CCC(=O)OC)c1 | . | . | . | 25 | . | . | . | .
CCN1C(=O)[C@H]2[C@@H](c3ccc(Cl)cc3)N3C(=O)CN(CCOC)C(=O)[C@@]3(Cc3ccccc3)[C@H]2C1=O | . | . | . | . | / | / | / | /
COc1cccc(CNC(=S)NC2CCCC2)c1 | . | . | . | . | / | / | / | /
Cc1cc(C)n2nc(SCc3ncc(-c4ccccc4)o3)nc2n1 | . | . | . | 100 | . | . | . | .
O=C(Nc1sc2c(c1C(=O)O)CCC2)c1ccccc1 | . | . | . | . | / | / | / | /
O=C1C(SCCO)=C(SCCO)C(=O)c2ccccc21 | . | . | . | 100 | 40% | . | . | .
CC1C/C(=N/N=C2/NC(=O)CS2)CC(C)(C)C1 (stereo unspecified) | . | . | . | 100 | . | . | . | .
Cc1ccc(/C=C2\SC(=S)N(C(Cc3ccccc3)C(=O)O)C2=O)cc1 (stereo unspecified) | . | . | . | . | / | / | / | /
Cc1cc(CNCCN(C)C)c(C)n1-c1cc(S(=O)(=O)N2CCOCC2)ccc1N1CCCC1 | / | . | / | / | / | / | / | /
O=C(Cc1ccccc1)Nc1cc(C(=O)c2ccccc2)ccc1N1CCOCC1 | . | . | . | 100 | . | . | . | .
Cc1ccccc1NC(=S)NNC(=O)c1ccoc1C | . | . | . | 100 | . | . | . | .
CSc1nc2ccc(NS(=O)(=O)c3ccc4c(c3)OCCO4)cc2s1 | . | . | . | 100 | 18% | . | . | .
Cc1nc(C)n(CC(C)C(=O)N2CCN(S(=O)(=O)c3ccccc3)CC2)n1 (stereo unspecified) | . | . | . | 25 | . | . | . | .
